According to ChEMBL document CHEMBL3988442, “University of Dundee, Small-Polar-MMV Screening Library” (2021):
About 1,200 (3.2%) of roughly 38,000 compounds showed an effect of 50% or more. The median lay at about -58%. The entries come from a sample that favours strong results as a whole.

Tested on: Plasmodium falciparum
Assay: Calibr Malaria Delayed Death Assay SOP
Assay type: functional, organism-based
Set-up: scale not given: in the data most compounds retested in dose-response had high values
Conditions: concentration 4.99e-06 (unit not given; other assays of the set use mol/L)

| Structure (SMILES) | Percent Effect [%] |
| --- | --- |
| CC(C)(O)CSCCNCc1ccc(Cl)c2cccnc12 | 66.02 |
| Cc1nc2ccccc2nc1CN1CCOC(Cn2cccn2)C1 (centres undefined) | -57.9 |
| Cc1csc(CNC(=O)NCC(O)c2ccc(F)c(F)c2)n1 (centres undefined) | 2.8 |
| Cc1cccnc1CC(C)Nc1ncc(C)c(N(C)C)n1 (centres undefined) | 44.79 |
| N#CCCSc1nnc(Cc2ccccc2F)o1 | 0.1656 |
| CCOc1cccc(NC(=O)c2cc[nH]n2)n1 | -28.36 |
| Cl.N[C@@H](Cc1ccccc1)c1nnc(S(=O)(=O)Cc2ccc(Cl)cc2)o1 | -112.8 |
| CN1C(Cn2cccn2)C[C@@H]2CN(Cc3ccccn3)CC[C@@H]21.O=C(O)C(F)(F)F.O=C(O)C(F)(F)F.O=C(O)C(F)(F)F.O=C(O)C(F)(F)F (some centres undefined) | 41.52 |
| Cc1nc(N2CCCC(N3CCCC3)C2)c2cnn(C)c2n1 (centres undefined) | -29.13 |
| CCN1CCc2[nH]cnc2C12CCN(C(=O)CCc1cccs1)CC2 | -14.54 |
| CC(NCC1CCN(CCO)CC1)c1cccnc1 (centres undefined) | -40.75 |
| COCCN1CCCCC12CC(=O)N(c1cccc(C#N)c1)C2.O=C(O)C(F)(F)F (centres undefined) | -143.4 |
| CCn1cc(Br)c(C(=O)NCc2ccccc2)n1 | -62.24 |
| Cc1ccc(-c2nc(CN3CCn4c(nnc4C4CC4)C3)co2)c(C)c1 | -40.53 |
| CC(O)CN1CCC(CNCc2cccc(Cl)c2)CC1 (centres undefined) | 87.41 |
| CN1CCC2(CC1)CN(C(=O)c1cccnc1)c1ccc(Cl)cc12 | 55.37 |
| N#Cc1cccc(CNC(=O)Nc2cccnc2N2CCCC2)c1 | -57.4 |
| CCOc1ccc(CN2CCN(C(=O)c3cc(C4CC4)[nH]n3)CC2)cc1 | -17.17 |
| Cc1[nH]c2ccc(CNC3CCN(Cc4ccccn4)CC3)cc2c1C | 93.27 |
| COCCN(CC1CCCN(C2Cc3ccccc3C2)C1)C(=O)CO (centres undefined) | 58.68 |
| Cc1ncc(CN2CCC(c3ccnn3C)CC2)n1-c1ccccc1 | 30.79 |
| CN(C)C(=O)CO[C@H]1CN(Cc2ccc3c(c2)OCO3)[C@@H]2COC[C@H]12.O=C(O)C(F)(F)F | -65.25 |

| Structure (SMILES) | Percent Effect [%] |
| --- | --- |
| Cc1cccc2c1ccn2CC(=O)NC[C@@H]1CCCN2CCCC[C@H]12 | 70.06 |
| CC[C@H]1CN2CC[C@H]1C[C@@H]2CNCc1ccc(OC)cc1 | 6.891 |
| CNS(=O)(=O)c1cccc(C(C)NCc2ccsc2)c1 (centres undefined) | 66.25 |
| CN(Cc1ccco1)C[C@@H]1OC[C@H]2CN(Cc3nccs3)CC[C@H]21.O=C(O)C(F)(F)F.O=C(O)C(F)(F)F | -54.97 |
| Cn1cc(NC(=O)CNC(=O)N2CCN(c3cccc(Cl)c3)CC2)cn1 | -19.66 |
| CN(C)S(=O)(=O)N1C[C@@H]2COC[C@]2(COc2ccccn2)C1.O=C(O)C(F)(F)F | -16.81 |
| COc1ccc(-c2cc(C3(O)CCOC(C)(C)C3)on2)cc1 (centres undefined) | -20.9 |
| CC(C)N1Cc2c(C(=O)N3CCN(C)CC3)nn(C)c2C1 | -111.4 |
| CC(C)OCCCNC(=O)NCc1cccc(-n2ccnc2)c1 | -80.58 |
| Cc1cc(C[C@@H]2CCC[C@H]2NCc2cccc(F)c2F)on1.O=C(O)CC(O)(CC(=O)O)C(=O)O | -66.07 |
| COc1ccc(CN2CCN(CCn3ccnc3)CC2)cc1F | -77.09 |
| COCC1CN(CCOc2ccc(Cl)cc2)Cc2c1cnn2C.O=C(O)C(F)(F)F.O=C(O)C(F)(F)F (centres undefined) | -4.236 |
| CN1CCN(Cc2nnc(C3CCN(C(CO)CO)CC3)n2C)CC1 | -107 |
| CC(C)(C)OC(=O)N1CCCN(Cc2ccon2)c2ccccc21 | 84.05 |
| Cc1ccc(S(=O)(=O)Cc2nnc(C)n2C)cc1 | -134.3 |
| CCN1CCC2(CC1)CN(C(=O)c1cccnc1)c1ccc(Cl)cc12.O=C(O)C(F)(F)F.O=C(O)C(F)(F)F | 9.219 |
| CC(C)N1CCC2(CC1)C(=O)N(c1cccnc1)c1c(F)cccc12.Cl | 48.28 |
| COCCNCC1(O)CCCN(Cc2ccc(F)c(F)c2)C1=O (centres undefined) | 23.01 |
| CO[C@@H]1CCN(c2ncccn2)[C@H]1Cc1ccccc1 | -224.1 |
| CC(=O)c1cc2c(=O)[nH]c(=O)n(C)c2nc1C | -16.7 |
| Fc1ccc(CN2CCC3(CC2)CCN(c2ncccn2)CC3)cc1.O=C(O)C(F)(F)F.O=C(O)C(F)(F)F | 52.71 |
| Cc1nn(C)c(Oc2ccccc2)c1CNC1CCOc2ccccc21 (centres undefined) | -79.66 |

| Structure (SMILES) | Percent Effect [%] |
| --- | --- |
| CCOc1ccc(Cl)cc1CNCCCn1ccnc1 | 51.78 |
| COCC[C@]1(O)CCN(c2ncc(Cl)cc2F)C[C@H]1C | -23.85 |
| CC(C#N)CSc1ccccc1NCC(=O)NC1CCCCC1 (centres undefined) | -62.9 |
| Cn1ncc2c(N[C@@H]3C[C@@H]4CC[C@H]3C4)nc(-c3ccncc3)nc21 | -96.32 |
| O=C(O)C(F)(F)F.O=C(O)C(F)(F)F.O=C(c1ccco1)N1C[C@H]2CCCN(Cc3ccncc3)[C@H]2C1 | -22.95 |
| CCN(CC)S(=O)(=O)c1ccc(C(=O)NC(C)(C)C)cc1 | -100.9 |
| CC(C)Nc1ncnc2c1CCN(C(=O)CC1CCCC1)CC2 | -30.46 |
| CC(C)N1CCCCC1CCn1cnc2cc(C(F)(F)F)ccc2c1=O (centres undefined) | -97.47 |
| Cc1cc(C)n(CCCN(C)C(=O)C2COc3ccccc3C2)n1 (centres undefined) | -44.86 |
| CCCN1CCc2nc(N3CCOCC3)nc(NC(C)C)c2C1 | -40.15 |
| O=C(c1cccs1)N1CCc2ncc(Cn3cncn3)n2CC1 | -172.5 |
| CC(=O)N1CCCN(C(=O)c2cnn(C(C)(C)C)c2C)CC1 | -71.74 |
| CCOCC1CCN(C(=O)Nc2ccc3c(c2)CCCN3C)C1 (centres undefined) | 57.13 |
| Cc1ccccc1N1CCN(c2nc(N(C)C)nc3c2CCNC3)CC1 | 36.34 |
| CN(C)CCN(Cc1ccc(Cl)cc1)C(=O)c1ccncc1 | 51.29 |
| Cc1ccc(CN2CCN(c3nc4c(s3)c(C)nn4C)C(C)C2=O)cc1 (centres undefined) | 68.91 |
| O=C(c1ccc2c(c1)COC2)N1CCCN(Cc2cscn2)CC1 | -90.53 |
| CCN(Cc1csc(C)n1)c1cccc(CO)c1 | -39.75 |
| Cc1cccc(NC(=O)C2(n3cnnn3)CCCCC2)n1 | -65.2 |
| CCc1oc(C(=O)N[C@@H]2c3ccccc3C[C@@H]2O)cc1CN1CCCC1 | -27.56 |
